A short description of assay [1]: NCI Yeast Anticancer Drug Screen. Data for the rad50 strain (AID 155).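 Note: 0% = growth of vehicle-only cultures of the same strain.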 The note with it: S. cerevisiae rad50 strain growth inhibition, hits give high values; at 50.0 µM unless noted. In short, it runs like this: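 Cells are treated with compound, grown, and their growth is then scored against vehicle-only cultures of the same repair-deficient yeast strain.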
The nature of assay [2]: NCI Yeast Anticancer Drug Screen. Data for the mec2-1 strain (AID 157). The note with it: S. cerevisiae mec2-1 strain, hits give high values; at 50.0 µM unless noted. An outline of the steps: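 mec2-1 yeast strain, carrying an alteration in DNA damage repair or cell cycle control, was exposed to compounds; growth inhibition was measured relative to vehicle-treated controls.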

The nature of assay [3]: NCI Yeast Anticancer Drug Screen. Data for the sgs1 mgt1 strain (AID 161).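 Note: 0% = growth of cultures given vehicle only.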 The conditions noted are these: S. cerevisiae sgs1 mgt1 strain, hits give high values; at 50.0 µM unless noted. In short, it runs like this:
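This yeast growth screen uses a strain with defined DNA-repair lesions; compound-treated growth is compared with vehicle-treated growth.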

The nature of assay [4]: NCI Yeast Anticancer Drug Screen. Data for the cln2 rad14 strain (AID 165).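 Note: 0% = growth equal to vehicle treated cultures.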 The note with it: S. cerevisiae cln2 rad14 strain, hits give high values; at 50.0 µM unless noted. An outline of the steps: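 Yeast carrying cln2 and rad14 alterations (cell cycle control and DNA damage repair) were exposed to compounds. Growth inhibition was measured against vehicle-treated controls.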

Assay [5] is described as follows: NCI Yeast Anticancer Drug Screen. Data for the bub3 strain (AID 167). The conditions noted are these: S. cerevisiae bub3 mutant strain, hits give high values; at 50.0 µM unless noted. An outline of the steps:
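Part of a panel of yeast mutants defective in DNA damage repair or cell cycle regulation. Each strain is grown with compound, and inhibition is calculated relative to solvent-treated cultures.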

Assay [6] is described as follows: NCI Yeast Anticancer Drug Screen. Data for the mlh1 rad18 strain (AID 175). The conditions noted are these: S. cerevisiae mlh1 rad18 strain growth inhibition, hits give high values; at 50.0 µM unless noted. An outline of the steps: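 Growth inhibition of the yeast strain was measured after compound exposure and expressed relative to vehicle-treated controls. The strain carries defined defects in DNA damage repair.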

SMILES strings stand for the structures. Where “and” joins values, the source holds several entries; their conditions need not be identical. Identical values can stand only once. This is part of a sample that, as a whole, favours compounds with a hit. Of some 79,000 tested, about 15% had one in any assay. A number with no mark means an inactive call. Calls of active or inactive are those of the source. Cut-off read from the data, not from the text of the source: active = growth inhibition above about 70%; inactive = the rest.

For `O=C(NC(CSC(c1ccccc1)(c1ccccc1)c1ccccc1)C(=O)O)OC(c1ccccc1)c1ccccc1` (stereo unspecified), the growth inhibition in assay [1] was 91.5% (active); in assay [2], 95.6% (active); in assay [3], 96.5% (active); in assay [4], 89% (active); in assay [5], 89.5% (active); in assay [6], 96.5% (active).

Turning to `CC(C)(C)[Si](C)(C)OCC1OC(n2cnc3c(=O)[nH]cnc32)CC1O` (stereo unspecified), the growth inhibition in assay [1] is 0.35%; in assay [2], 6.2%; in assay [3] it was 3.2%; in assay [4], 8%; in assay [5], 44%; in assay [6], -7.85%.

As for `N#CCCCCCOCCOCCOCCOCCOCCCCCC#N`, the growth inhibition in assay [1] is 12.8%; in assay [2], 12.9%; in assay [3] it was -10.2%; in assay [4], 12.7%; in assay [5], -1.75%; in assay [6], 18.6%.

In the case of `O=S(=O)(O)c1cc(S(=O)(=O)O)c2cc(O)ccc2c1`, the growth inhibition in assay [1] is 0.6%; in assay [2], 3.35%; in assay [3], 13.4%; in assay [4], -18.6%; in assay [5], 5.35%; in assay [6], 28.4%.

Regarding `COc1cccc(C)c1C(=O)O`, the growth inhibition in assay [1] is -4.05%; in assay [2], 1.7%; in assay [3], 5.7%; in assay [4] it was -20.1%; in assay [5] it was -32%; in assay [6] it was -5.4%.

For `CO[C@@H]1C2=CC=CC=C[C@H]2n2c(=O)n(-c3ccccc3)c(=O)n21`, the growth inhibition in assay [1] was -10.2%; in assay [2], 18.6%; in assay [3], 18.4%; in assay [4], -14.4%; in assay [5] it was -1.15%; in assay [6], 13.2%.

On to `Cc1cnc2ccccc2c1/C=C/c1ccc(N(C)C)cc1`, for which the growth inhibition in assay [1] is -6.15%; in assay [2] it was -0.1%; in assay [3], 1.55%; in assay [4], -121%; in assay [5], 14.1%; in assay [6], 14.1%.

With `CCOC(=O)c1c(C)cc(=O)oc1C`, the growth inhibition in assay [1] was -8.65% and 3.95%; in assay [2] it was 7.55% and -1.6%; in assay [3] it was -4.65% and -3.25%; in assay [4], -31.3% and -11.1%; in assay [5], 2.3% and -1.7%; in assay [6], -11.8% and 8.75%.

With `Nc1nc(Cl)c(N)c(NCC2(CO)CC(Cc3ccccc3)C2)n1` (stereo unspecified), the growth inhibition in assay [1] is 26.4%; in assay [2], -35.4%; in assay [3], 18.9%; in assay [4] it was 7.6%; in assay [5] it was 31%; in assay [6], 15.1%.

As for `CN(C(=O)CCC1OCCO1)c1cc(N)ccc1OCc1ccccc1`, the growth inhibition in assay [1] is 15.3%; in assay [2], -0.7%; in assay [3] it was -7.2%; in assay [4], 4.8%; in assay [5], 19.9%; in assay [6] it was -18.6%.

With `O=c1cnn2c(n1)OC1C(O)C(CO)OC12` (stereo unspecified), the growth inhibition in assay [1] is 3.55%; in assay [2], -2.5%; in assay [3] it was 9.6%; in assay [4], -21.7%; in assay [5] it was -11.7%; in assay [6], 22%.

As to `Cn1c(=O)[nH]c2ccc(Cl)cc2c1=O`, the growth inhibition in assay [1] is 2.75%; in assay [2], -5.85%; in assay [3], -3.25%; in assay [4], -67.8%; in assay [5], 8.15%; in assay [6] it was 5.85%.

For the compound `Cc1ccc(S(=O)(=O)N/N=C(/c2nc3ccc([N+](=O)[O-])cc3[nH]c2=O)C(O)c2ccc(C(O)/C(=N\NS(=O)(=O)c3ccc(C)cc3)c3nc4ccc([N+](=O)[O-])cc4[nH]c3=O)cc2)cc1` (stereo unspecified), the growth inhibition in assay [1] is -16.6%; in assay [2], -27.6%; in assay [3] it was -26.2%; in assay [4], 0.6%; in assay [5], -32.7%; in assay [6] it was -10.3%.

Regarding `CN(C)CCN(C)C(=O)C1CCCN1C(=O)OCc1ccccc1` (stereo unspecified), the growth inhibition is -44.6% in assay [1]; -56% in assay [2]; -53.8% in assay [3]; 9.3% in assay [4]; -37.6% in assay [5]; -46.8% in assay [6].

For the compound `CC(=O)Oc1ccc(Cc2ccccc2)cc1`, the growth inhibition is 47% in assay [1]; 33.5% in assay [2]; 48.2% in assay [3]; -49.2% in assay [4]; 32.9% in assay [5]; 49.1% in assay [6].

For the compound `CCCCN(CCCC)C(=O)c1cccc(C)c1`, the growth inhibition in assay [1] was 13.7%; in assay [2] it was 8.1%; in assay [3], 4.1%; in assay [4] it was -16.4%; in assay [5], 53.2%; in assay [6] it was 14.1%.

On to `CCN(CCNS(C)(=O)=O)c1ccc(N)c(C)c1`, for which the growth inhibition in assay [1] is -15.3% and -11.2%; in assay [2] it was -17.2% and -6.1%; in assay [3] it was -23.1% and -14.5%; in assay [4], 1.5% and -19.1%; in assay [5] it was -17.9% and 1.95%; in assay [6], -4.05% and 6.35%.

With `CC(C)(C)NC(=O)CCCl`, the growth inhibition was 16.4% in assay [1]; 14.4% in assay [2]; 16.5% in assay [3]; 5.6% in assay [4]; 1.8% in assay [5]; 41.8% in assay [6].

Turning to `OCCNc1cccc2ccccc12`, the growth inhibition is 31.6% in assay [1]; -4.15% in assay [2]; 35.2% in assay [3]; 18.9% in assay [4]; 8.8% in assay [5]; 37.4% in assay [6].

With `O=C(N(O)c1ccccc1Cl)C(O)(c1ccccc1)c1ccccc1`, the growth inhibition is 28.2% in assay [1]; 16.6% in assay [2]; 59.1% in assay [3]; 37% in assay [4]; 31.4% in assay [5]; 75.5% (active) in assay [6].

Take `C=CC[Si](CC=C)(OCC)OCC`: the growth inhibition in assay [1] was 9.65%; in assay [2] it was -21.9%; in assay [3] it was 7.05%; in assay [4], 20.7%; in assay [5], -6.9%; in assay [6] it was 23.2%.

`CC(C)CCN`: the growth inhibition in assay [1] is 2.75%; in assay [2] it was 8.9%; in assay [3], -3.35%; in assay [4], 19.1%; in assay [5] it was 3.3%; in assay [6], 30.2%.

Take `C=C=C(C)[Si](C)(C)C`: the growth inhibition is -14.8% in assay [1]; 3.85% in assay [2]; -29.9% in assay [3]; -3.25% in assay [4]; -51.5% in assay [5]; -45.9% in assay [6].

For `CC(C(=O)O)N1C(=O)CNC1=O` (stereo unspecified), the growth inhibition was -1.85% in assay [1]; -4.05% in assay [2]; 1.15% in assay [3]; -37.6% in assay [4]; 1.25% in assay [5]; -12.8% in assay [6].

Turning to `Cc1ccc(C(CCC#N)OC(C)C)cc1` (stereo unspecified), the growth inhibition in assay [1] is 0.95%; in assay [2], 19.8%; in assay [3], 25.1%; in assay [4], 11.9%; in assay [5], 3.15%; in assay [6] it was 21.1%.

For `Cc1ccc(S(=O)(=O)OC2CCSCC2)cc1`, the growth inhibition in assay [1] was -5.25%; in assay [2], -10.3%; in assay [3] it was 7.7%; in assay [4], -11.9%; in assay [5], 7.05%; in assay [6] it was -4.8%.

On to `CCOC(=S)Nc1ccccc1[N+](=O)[O-]`, for which the growth inhibition in assay [1] was 8.05%; in assay [2] it was -10.6%; in assay [3], 0.05%; in assay [4], -57.6%; in assay [5], -23.6%; in assay [6], -9.15%.

As to `O=C1CN(c2cccc(Cl)c2)C(=O)CN1/N=C/c1ccco1`, the growth inhibition in assay [1] is 18.9%; in assay [2] it was -14.5%; in assay [3], 18%; in assay [4], 12.7%; in assay [5] it was 23.8%; in assay [6], 22.1%.

As to `CCCCOC(=O)c1ccccc1C(=O)Nc1ccccc1`, the growth inhibition was 7.6% in assay [1]; 12.6% in assay [2]; 2% in assay [3]; 2.1% in assay [4]; 4.4% in assay [5]; -19.7% in assay [6].

Consider `CC(C)(C)OC(=O)/N=C/c1c(O)c2ccccc2oc1=O`, for which the growth inhibition in assay [1] is -36.5%; in assay [2], -20.5%; in assay [3] it was -21.8%; in assay [4], 9.75%; in assay [5] it was -17.4%; in assay [6] it was -26%.

As to `C=C1[C@@H](O)C[C@@H]2C[C@@]3(C)[C@H](C(C)(C)C[C@@H]3O)C12O` (stereo partly specified), the growth inhibition in assay [1] is -4.25%; in assay [2], -17.5%; in assay [3], -20.9%; in assay [4] it was 5%; in assay [5], -19%; in assay [6], -20.2%.

`Cc1ccc(C(=O)CC2=Nc3nnc(CCCCCCCc4nnc5n4C(=O)C(CC(=O)c4ccc(C)cc4)=N5)n3C2=O)cc1`: the growth inhibition in assay [1] is -9.45%; in assay [2], 22.4%; in assay [3], -0.1%; in assay [4], -22%; in assay [5] it was -5.25%; in assay [6], -11.1%.

In the case of `Cc1ccc(/C=C/C(=O)C(C)CN(C)C)cc1C` (stereo unspecified), the growth inhibition was -1% in assay [1]; -15.4% in assay [2]; 26.1% in assay [3]; 0.95% in assay [4]; 0.3% in assay [5]; 9.65% in assay [6].

As to `COc1ccc(C=O)c(Cl)c1OC`, the growth inhibition in assay [1] is 26.8%; in assay [2], 14.4%; in assay [3], 0.95%; in assay [4] it was 6.55%; in assay [5], -7.85%; in assay [6] it was -16.8%.

On to `CCOC(=O)C(=O)Nc1c(C)cccc1C(C)(C)C`, for which the growth inhibition in assay [1] was -22.1%; in assay [2], -30.4%; in assay [3], -4.35%; in assay [4], 3.55%; in assay [5], -16.8%; in assay [6], -7.05%.

As to `CCCOC(=O)C1C(c2ccc(OC)cc2)NC(c2ccc(OC)cc2)C(C(=O)OCCC)S1(=O)=O` (stereo unspecified), the growth inhibition in assay [1] was -39.5%; in assay [2], -2.8%; in assay [3], -21.6%; in assay [4] it was -5%; in assay [5] it was -19.4%; in assay [6] it was -14.3%.

For the origin of these results see PubChem BioAssay (NCI).
